In all, about 81,000 sequences were measured (“one-hybrid fitness for binding NBS DNA”: median about -0.1, highest 2% from about 0.36 on). The list comes from a sample in which the highest values are over-represented; it also holds similar and randomly drawn sequences.
B1: Caulobacter ParB omega fusion; a variant is named by its letters at X, in order, B8GW30 (parent)
chain: MESVVVGEPGMSEGRRGLGRGLSALLGEVDAAPAQAPGEQLGGSREAPIEILQRNPDQPRRTFREEDLEDLSNSIREKGVLQPILVRPSPDTAGEYQIVAGERAWRAAQRAGLKTVPIMVRELDDLAVLEIGIIENVQRADLNVLEEALSYKVLMEKFERTQENIAQTIGKSXSHVANXMRLLXLPDEVQSYLVSGELTAXHARAIAAAADPVALAKQIIEGGLSVRETEALARKAPNLSAGKSKGGRPPRVKDTDTQALESDLSSVLGLDVSIDHRGSTGTLTITYATLEQLDDLCNRLTRGI

Variants of: B1
Assay: one-hybrid fitness for binding NBS DNA (the Noc-binding site; scaled: cognate 1, non-cognate 0); higher = stronger binding
Details: with NBS DNA site
Summary of the method: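 Selection: bacterial one-hybrid in E. coli USO, HIS3 reporter with the site 19 bp from the promoter, 48 hours at 37°C on M9-minus-histidine plus 0.1 mM IPTG and 5 mM 3-AT. Libraries were Caulobacter ParB with four randomised specificity codons, sequenced on Illumina before and after selection. Fitness is the rescaled log change in variant-to-wild-type read ratio, anchored to the cognate and non-cognate sites.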

| Variant | one-hybrid fitness for binding NBS DNA |
| --- | --- |
| ALSW | ≤ 0.2 |
| HILV | ≤ 0.2 |
| LNQE | ≤ 0.2 |
| DNHT | ≤ 0.2 |
| YLSD | ≤ 0.2 |
| HLNK | ≤ 0.2 |
| MSFM | ≤ 0.2 |
| LRFR | ≤ 0.2 |
| TEAT | ≤ 0.2 |
| QSRW | 0.254 |
| QPRW | ≤ 0.2 |
| QCRW | 0.371 |
| PRVW | ≤ 0.2 |
| QTYW | ≤ 0.2 |
| QTRW | 0.417 |
| QRYW | 0.203 |
| QRDW | ≤ 0.2 |
| PRYW | ≤ 0.2 |
| QRRW | 0.384 |
| QTDW | ≤ 0.2 |
| PRKW | 0.446 |
| NMRT | ≤ 0.2 |
| KSRN | ≤ 0.2 |
| MPIT | ≤ 0.2 |
| SLCY | ≤ 0.2 |
| ADNG | ≤ 0.2 |

| Variant | one-hybrid fitness for binding NBS DNA |
| --- | --- |
| FLPR | ≤ 0.2 |
| QTVW | ≤ 0.2 |
| QCKW | 0.324 |
| QSKW | 0.279 |
| QTKW | 0.439 |
| QRKW | 0.411 |
| QRVW | ≤ 0.2 |
| NCCT | ≤ 0.2 |
| PANC | ≤ 0.2 |
| PYWD | ≤ 0.2 |
| QGMV | ≤ 0.2 |
| TIMA | ≤ 0.2 |
| FGDS | ≤ 0.2 |
| LKMV | ≤ 0.2 |
| RAKR | 0.668 |
| RGVR | ≤ 0.2 |
| RAVR | 0.277 |
| RGKR | 0.38 |
| RIVR | 0.28 |
| RGYR | ≤ 0.2 |
| RAKP | ≤ 0.2 |
| RIKR | 0.675 |
| RMKY | 0.311 |
| RMVR | 0.314 |
| RIKD | ≤ 0.2 |
| RMKR | 0.738 |

| Variant | one-hybrid fitness for binding NBS DNA |
| --- | --- |
| IRVQ | 0.203 |
| VYLC | ≤ 0.2 |
| TESV | ≤ 0.2 |
| QVNP | ≤ 0.2 |
| GTKF | ≤ 0.2 |
| LEMR | ≤ 0.2 |
| RFPS | ≤ 0.2 |
| QVIH | ≤ 0.2 |
| GACL | ≤ 0.2 |
| RSVR | 0.293 |
| RLVR | 0.257 |
| RWKM | ≤ 0.2 |
| RFVR | ≤ 0.2 |
| RSKR | 0.682 |
| RWYM | ≤ 0.2 |
| NFKR | ≤ 0.2 |
| RLKR | 0.686 |
| RSKN | ≤ 0.2 |
| RFKR | 0.522 |
| RLKH | 0.35 |
| RWVM | 0.413 |
| YFYC | ≤ 0.2 |
| QASC | ≤ 0.2 |
| LDYW | ≤ 0.2 |
| GGII | ≤ 0.2 |
| RCKR | 0.76 |

| Variant | one-hybrid fitness for binding NBS DNA |
| --- | --- |
| RHVR | 0.248 |
| RDKR | ≤ 0.2 |
| RHKR | 0.701 |
| RWKR | 0.372 |
| RHKH | 0.326 |
| RPKR | ≤ 0.2 |
| RWVR | 0.259 |
| RWKP | ≤ 0.2 |
| FTQR | ≤ 0.2 |
| PCEF | ≤ 0.2 |
| PQIS | ≤ 0.2 |
| NIFS | ≤ 0.2 |
| NWPM | ≤ 0.2 |
| QHVW | ≤ 0.2 |
| NGRT | ≤ 0.2 |
| SSRN | ≤ 0.2 |
| GTQF | ≤ 0.2 |
| RRIN | 0.206 |
| RCRN | 0.23 |
| RRYN | 0.26 |
| RRRN | 0.618 |
| RCIC | ≤ 0.2 |
| RRIC | 0.399 |
| RRPC | 0.249 |
| RCES | 0.207 |
| RRIS | 0.661 |

| Variant | one-hybrid fitness for binding NBS DNA |
| --- | --- |
| RRIH | 0.338 |
| RREN | ≤ 0.2 |
| RRES | 0.578 |
| NKTG | ≤ 0.2 |
| YEAN | ≤ 0.2 |
| WTTS | ≤ 0.2 |
| MTMK | ≤ 0.2 |
| HRPA | ≤ 0.2 |
| GPSL | ≤ 0.2 |
| CRYG | ≤ 0.2 |
| RRPS | 0.568 |
| RRPD | ≤ 0.2 |
| RRYD | ≤ 0.2 |
| RRRS | 0.74 |
| RRYS | 0.661 |
| RPYS | ≤ 0.2 |
| RRRP | 0.283 |
| RRPN | ≤ 0.2 |
| RRRD | 0.202 |
| VRHA | ≤ 0.2 |
| LNEM | ≤ 0.2 |
| ADCG | ≤ 0.2 |
| SSQM | ≤ 0.2 |
| DSAV | ≤ 0.2 |
| PELK | ≤ 0.2 |
| STQD | ≤ 0.2 |

| Variant | one-hybrid fitness for binding NBS DNA |
| --- | --- |
| GVGA | ≤ 0.2 |
| SIFQ | ≤ 0.2 |
| KCTR | ≤ 0.2 |
| KCTT | ≤ 0.2 |
| KRTS | 0.448 |
| KPTR | ≤ 0.2 |
| NRTT | ≤ 0.2 |
| KRTT | 0.583 |
| KRTP | ≤ 0.2 |
| KRTR | 0.563 |
| KRTN | ≤ 0.2 |
| EFMG | ≤ 0.2 |
| NTNM | ≤ 0.2 |
| VSAH | ≤ 0.2 |
| AAKR | 0.205 |
| NKSI | ≤ 0.2 |
| GMFR | ≤ 0.2 |
| SFAG | ≤ 0.2 |
| TRHR | 0.409 |
| TCRR | 0.333 |
| TRNR | 0.466 |
| TCGR | ≤ 0.2 |
| TRGR | 0.389 |
| TRYR | 0.301 |
| TCHR | ≤ 0.2 |
| TCNR | ≤ 0.2 |

| Variant | one-hybrid fitness for binding NBS DNA |
| --- | --- |
| ARGR | ≤ 0.2 |
| TRDR | ≤ 0.2 |
| TRHN | ≤ 0.2 |
| TRRR | 0.682 |
| RYPE | ≤ 0.2 |
| FLFY | ≤ 0.2 |
| CVRG | ≤ 0.2 |
| MMMT | ≤ 0.2 |
| PQRS | ≤ 0.2 |
| PARP | ≤ 0.2 |
| AWAT | ≤ 0.2 |
| NMTI | ≤ 0.2 |
| LVAP | ≤ 0.2 |
| RIFS | 0.214 |
| RIYS | 0.413 |
| RIWD | ≤ 0.2 |
| RIWS | 0.397 |
| RIRS | 0.56 |
| RIWP | ≤ 0.2 |
| RIRD | ≤ 0.2 |
| RIND | ≤ 0.2 |
| RIIS | ≤ 0.2 |
| RINS | 0.445 |
| RIDS | ≤ 0.2 |
| RIRP | ≤ 0.2 |
| DTYS | ≤ 0.2 |

| Variant | one-hybrid fitness for binding NBS DNA |
| --- | --- |
| SANL | ≤ 0.2 |
| RGWI | ≤ 0.2 |
| YSMI | ≤ 0.2 |
| YTKY | ≤ 0.2 |
| IQNI | ≤ 0.2 |
| RIHD | ≤ 0.2 |
| RIHS | 0.381 |
| RIHN | ≤ 0.2 |
| NKNM | ≤ 0.2 |
| QYKV | 0.372 |
| QYRV | 0.392 |
| IYVV | ≤ 0.2 |
| IYPV | 0.41 |
| QYVV | ≤ 0.2 |
| IYIV | ≤ 0.2 |
| WYVV | ≤ 0.2 |
| QYDV | ≤ 0.2 |
| QYSV | ≤ 0.2 |
| QYYV | ≤ 0.2 |
| WYRV | ≤ 0.2 |
| WYCV | 0.366 |

Reference: a collection of fitness landscapes (doi:10.1016/j.celrep.2020.107928)
